# Data from PubChem BioAssay AID1159580 (chemical genetic matrix, 2015).
# Where “and” joins values, the source holds several entries; their conditions need not be identical. Equal entries are not always repeated. About 2,000 (36%) of roughly 5,500 compounds were called active. Roughly 18% stayed inconclusive and do not appear here. No stated cut-off is given here; in the data, active means normalized growth mostly below about 0.91 (no sharp cut-off); inconclusive means no clear call, values can overlap the other calls; inactive means mostly above about 0.92. Some of the results follow. A structure can be active in one record and inactive in another.
# Test: chemical genetic growth profiling, strain panel (AID 1159580);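 further: tested at 20 µM; growth read once vehicle control cultures reached saturation at 30 °C; 1 = growth at the plate median or of vehicle wells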
# Conditions: growth OD
# [1] = S. cerevisiae deletion strains, locus YAL013W, strain DEP1, stronger effect = lower value
# [2] = S. cerevisiae deletion strains, locus YAL040C, strain CLN3, stronger effect = lower value
# [3] = S. cerevisiae deletion strains, locus YBR229C, strain ROT2, stronger effect = lower value
# [4] = S. cerevisiae deletion strains, locus YCL061C, strain MRC1 (second series), stronger effect = lower value
# [5] = S. cerevisiae deletion strains, locus YCL061C, strain MRC1, stronger effect = lower value
# [6] = S. cerevisiae deletion strains, locus YDL101C, strain DUN1, stronger effect = lower value
# [7] = S. cerevisiae deletion strains, locus YDL134C, strain PPH21, stronger effect = lower value
# [8] = S. cerevisiae deletion strains, locus YDR150W, strain NUM1, stronger effect = lower value
# [9] = S. cerevisiae deletion strains, locus YDR363W, strain ESC2, stronger effect = lower value
# [10] = S. cerevisiae deletion strains, locus YEL061C, strain CIN8, stronger effect = lower value
# [11] = S. cerevisiae deletion strains, locus YER002W, strain NOP16, stronger effect = lower value
# [12] = S. cerevisiae deletion strains, locus YGR078C, strain PAC10, stronger effect = lower value
# [13] = S. cerevisiae deletion strains, locus YHR030C, strain SLT2, stronger effect = lower value
# [14] = S. cerevisiae deletion strains, locus YHR087W, strain rtc3, stronger effect = lower value
# [15] = S. cerevisiae deletion strains, locus YJR075W, strain HOC1, stronger effect = lower value
# [16] = S. cerevisiae deletion strains, locus YLR039C, strain RIC1, stronger effect = lower value
# [17] = S. cerevisiae deletion strains, locus YLR058C, strain SHM2 (second series), stronger effect = lower value
# [18] = S. cerevisiae deletion strains, locus YLR085C, strain ARP6, stronger effect = lower value
# [19] = S. cerevisiae deletion strains, locus YLR262C, strain YPT6, stronger effect = lower value
# [20] = S. cerevisiae deletion strains, locus YML094W, strain GIM5, stronger effect = lower value
# [21] = S. cerevisiae deletion strains, locus YMR219W, strain ESC1, stronger effect = lower value
# [22] = S. cerevisiae deletion strains, locus YMR263W, strain SAP30, stronger effect = lower value
# [23] = S. cerevisiae deletion strains, locus YMR307W, strain GAS1, stronger effect = lower value
# [24] = S. cerevisiae deletion strains, locus YNL153C, strain GIM3, stronger effect = lower value
# [25] = S. cerevisiae deletion strains, locus YNL175C, strain NOP13, stronger effect = lower value
# [26] = S. cerevisiae deletion strains, locus YNL197C, strain WHI3, stronger effect = lower value
# [27] = S. cerevisiae deletion strains, locus YNL224C, strain SQS1, stronger effect = lower value
# [28] = S. cerevisiae deletion strains, locus YNL298W, strain CLA4 (second series), stronger effect = lower value
# [29] = S. cerevisiae deletion strains, locus YNL322C, strain KRE1, stronger effect = lower value
# [30] = S. cerevisiae deletion strains, locus YNR030W, strain Alg12, stronger effect = lower value
# [31] = S. cerevisiae deletion strains, locus YOR083W, strain WHI5 (second series), stronger effect = lower value
# [32] = S. cerevisiae deletion strains, locus YPL055C, strain LGE1, stronger effect = lower value
# [33] = S. cerevisiae deletion strains, locus YPL241C, strain CIN2, stronger effect = lower value
# [34] = S. cerevisiae deletion strains, locus YPR135W, strain CTF4, stronger effect = lower value
smiles,measurement,setting,value
COc1cc2ncnc(Nc3cccc(Cl)c3)c2cc1OC,normalized growth,[1],0.962 (inactive) and 0.936 (inactive)
same,normalized growth,[2],1.03 (inactive)
same,normalized growth,[3],0.962 (inactive)
same,normalized growth,[4],0.987 (inactive)
same,normalized growth,[5],0.956 (inactive)
same,normalized growth,[6],0.985 (inactive)
same,normalized growth,[7],0.877 (active)
same,normalized growth,[8],0.915 (inactive) and 0.999 (inactive)
same,normalized growth,[9],0.968 (inactive)
same,normalized growth,[10],0.834 (active)
same,normalized growth,[11],0.976 (inactive)
same,normalized growth,[12],0.968 (inactive) and 0.958 (inactive)
same,normalized growth,"S. cerevisiae deletion strains, locus YGR229C, strain SMI1, stronger effect = lower value",0.97 (inactive)
same,normalized growth,[13],0.882 (inactive)
same,normalized growth,[14],0.95 (inactive)
same,normalized growth,[15],0.906 (inactive)
same,normalized growth,[16],1.03 (inactive)
same,normalized growth,[17],0.981 (inactive)
same,normalized growth,[18],0.46 (active)
same,normalized growth,[19],1.02 (inactive)
same,normalized growth,[20],0.828 (active)
same,normalized growth,[21],0.986 (inactive)
same,normalized growth,[22],0.91 (inactive)
same,normalized growth,[23],0.562 (active) and 0.979 (inactive)
same,normalized growth,[24],0.974 (inactive)
same,normalized growth,[25],0.954 (inactive)
same,normalized growth,[26],0.982 (inactive)
same,normalized growth,[27],0.965 (inactive)
same,normalized growth,[28],0.883 (inactive)
same,normalized growth,[29],0.99 (inactive)
same,normalized growth,[30],0.82 (active)
same,normalized growth,[31],0.89 (inactive)
same,normalized growth,[32],0.815 (inactive) and 0.967 (inactive)
same,normalized growth,[33],0.831 (active)
same,normalized growth,[34],0.533 (active)
same,normalized growth,"S. cerevisiae strains, strain wild type, stronger effect = lower value",0.926 (inactive)
CC(C)[C@@H](CO)Nc1nc(Nc2cccc(Cl)c2)c2ncn(C(C)C)c2n1,normalized growth,[1],1.01 (inactive)
same,normalized growth,[2],1.01 (inactive)
same,normalized growth,[4],1.01 (inactive)
same,normalized growth,[9],1.02 (inactive)
same,normalized growth,[11],1.04 (inactive)
same,normalized growth,[15],1.02 (inactive)
same,normalized growth,[24],0.894 (inactive)
same,normalized growth,[25],0.982 (inactive)
same,normalized growth,[26],0.994 (inactive)
same,normalized growth,[27],0.989 (inactive)
same,normalized growth,[31],0.913 (inactive)
same,normalized growth,[32],1.02 (inactive)
CN(C)c1cc2c(Nc3ccc4c(cnn4Cc4ccccc4)c3)ncnc2cn1,normalized growth,[1],0.994 (inactive)
same,normalized growth,[2],0.971 (inactive)
same,normalized growth,[4],1.01 (inactive)
same,normalized growth,[8],1.01 (inactive)
same,normalized growth,[9],0.998 (inactive)
same,normalized growth,[11],0.98 (inactive)
same,normalized growth,[15],1.01 (inactive)
same,normalized growth,"S. cerevisiae deletion strains, locus YNL128W, strain TEP1, stronger effect = lower value",1 (inactive)
same,normalized growth,[25],0.995 (inactive)
same,normalized growth,[26],1 (inactive)
same,normalized growth,[27],1.02 (inactive)
same,normalized growth,[31],0.954 (inactive)
same,normalized growth,[33],1 (inactive)
COc1cc(C2Nc3cccc4cccc(c34)N2)cc(OC)c1OC,normalized growth,[1],0.962 (inactive)
same,normalized growth,[3],1.01 (inactive)
same,normalized growth,[5],1.02 (inactive)
same,normalized growth,[6],1.05 (inactive)
same,normalized growth,[7],0.985 (inactive)
same,normalized growth,[8],1.04 (inactive)
same,normalized growth,[10],0.925 (inactive)
same,normalized growth,[12],1.02 (inactive)
same,normalized growth,[13],0.729 (inactive)
same,normalized growth,[14],1.01 (inactive)
same,normalized growth,"S. cerevisiae deletion strains, locus YJL187C, strain SWE1, stronger effect = lower value",0.992 (inactive)
same,normalized growth,"S. cerevisiae deletion strains, locus YJR043C, strain POL32, stronger effect = lower value",1.01 (inactive)
same,normalized growth,[15],1.07 (inactive)
same,normalized growth,[16],0.751 (active)
same,normalized growth,[17],1 (inactive)
same,normalized growth,[18],0.881 (inactive)
same,normalized growth,[19],0.808 (active)
same,normalized growth,[20],0.883 (inactive)
same,normalized growth,[21],1 (inactive)
same,normalized growth,[22],0.996 (inactive)
same,normalized growth,[23],0.661 (active)
same,normalized growth,[24],1.02 (inactive)
same,normalized growth,[28],0.877 (inactive)
same,normalized growth,[29],1 (inactive)
same,normalized growth,[30],0.736 (active)
same,normalized growth,[32],0.945 (inactive)
same,normalized growth,[33],0.403 (active)
same,normalized growth,[34],0.952 (inactive)
